These results are taken from PubChem BioAssay.

For assay [1], the target named is Albumin (Bos taurus) (UniProt P02769). Briefly: compounds binding labelled BSA control protein – biochemical, small-molecule microarray, Alexa647 label, 635/667 nm fluorescence, artefact control for SMM control protein annotation, profiling panel (AID 1118).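 Note: score merges 667 nm emission intensity and signal-to-noise per printed compound spot.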 To be noted: BSA-A647 binding, fluorescence 635 nm, higher = more signal.
Albumin (Bos taurus), sequence (P02769 whole entry, looked up): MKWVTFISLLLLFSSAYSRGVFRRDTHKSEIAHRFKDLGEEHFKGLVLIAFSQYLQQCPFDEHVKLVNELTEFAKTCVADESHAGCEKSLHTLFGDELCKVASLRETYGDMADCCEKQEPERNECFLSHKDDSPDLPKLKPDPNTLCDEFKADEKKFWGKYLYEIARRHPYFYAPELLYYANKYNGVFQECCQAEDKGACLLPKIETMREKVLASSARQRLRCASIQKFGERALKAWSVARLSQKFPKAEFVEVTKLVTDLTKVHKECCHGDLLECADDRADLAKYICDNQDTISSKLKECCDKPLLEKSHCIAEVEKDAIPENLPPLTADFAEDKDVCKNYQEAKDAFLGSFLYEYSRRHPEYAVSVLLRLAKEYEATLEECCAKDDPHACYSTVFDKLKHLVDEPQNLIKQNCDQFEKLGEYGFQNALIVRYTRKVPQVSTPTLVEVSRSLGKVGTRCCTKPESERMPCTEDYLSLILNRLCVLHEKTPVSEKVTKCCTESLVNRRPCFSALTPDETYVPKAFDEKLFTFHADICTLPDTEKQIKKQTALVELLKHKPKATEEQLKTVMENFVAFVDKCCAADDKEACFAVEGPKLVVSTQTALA
Assay [2] is described as follows: probe aXIP binding to arrayed compounds – biochemical, NeuroSMM set, 635/667 nm fluorescence, primary screen (AID 1119).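 Note: probe is the protein aXip251-270 applied at 1 µg/mL to compound-printed slides; binding of probe to printed compounds measured as 667 nm fluorescence plus signal to noise.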 To be noted: small-molecule microarray; higher = more signal, called active from +8 up or from −8 down unless noted.
Assay [3] in a line: probe aNOTCH3 binding on compound microarray – biochemical, small-molecule microarray, 635/667 nm fluorescence, primary screen (AID 1120).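 Note: probe is a biotin-tagged antibody raised against NOTCH3 rather than NOTCH3 protein; score merges spot fluorescence near 667 nm with spot signal to noise.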 To be noted: higher = more signal; small-molecule microarray, probe aNOTCH3, fluorescence unless noted.
The nature of assay [4]: probe aNOTCH2 binding on compound microarray – biochemical, small-molecule microarray, 635/667 nm fluorescence, primary screen (AID 1121).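 Note: score merges feature fluorescence read at 667 nm with its signal to noise.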 To be noted: higher = more signal; small-molecule microarray, probe aNOTCH2, fluorescence unless noted.
For assay [5], the target named is Carbonic anhydrase 2 (Homo sapiens) (UniProt P00918). Nature of the assay: compounds binding carbonic anhydrase 2 – biochemical, small-molecule microarray, Alexa647-labelled CAII, profiling panel (AID 1122). To be noted: CAII-A647 binding fluorescence, higher = more signal.
Assay [6] can be described thus: COS7 lysate on small-molecule microarray, probe aHis, 635 nm (AID 1123).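 Note: z-score combines 667nm fluorescence intensity with signal-to-noise per printed compound spot.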 To be noted: higher = more signal; small-molecule microarray, COS7 cell lysate, probe aHis, fluorescence unless noted.
Assay [7] in a line: probe aLAP1 signal on lysate-treated microarray – cell lysate, small-molecule microarray, COS7 lysate, primary screen (AID 1124).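 Note: lysate comes from COS7 cells expressing LAP1 and is applied at 0.3 µg/mL; score merges spot fluorescence near 667 nm with signal-to-noise over triplicate slides.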 To be noted: higher = more signal; small-molecule microarray, COS7 cell lysate, probe aLAP1, fluorescence unless noted.
The subject of assay [8] is Sam68 (KHDRBS1). Nature of the assay: compounds binding KHDRBS1 protein – biochemical, small-molecule microarray, 635 nm fluorescence, primary screen (AID 1125).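 Note: score merges 667 nm channel intensity with signal to noise over triplicate slides.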 To be noted: higher = more signal.
Assay [9] has as its system Chordin-like protein 2 (CHRDL2). Briefly: compounds binding chordin-like 2 – biochemical, small-molecule microarray, 635 nm fluorescence, primary screen (AID 1126).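 Note: printed compound slides probed with Chrdl2 protein at 4 µg/mL for 1 h at 4 C; score merges 667 nm emission intensity with signal to noise over three replicate slides.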 To be noted: fluorescence 635 nm, higher = more signal.
The target of assay [10] is Concanavalin-A (Canavalia ensiformis) (UniProt P02866). Nature of the assay: compounds binding concanavalin A lectin – biochemical, small-molecule microarray, Alexa647 label, 635 nm, artefact control for SMM control protein annotation, primary screen (AID 1127).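 Note: z combines 667 nm emission intensity with signal-to-noise across three replicate slides.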 To be noted: ConA-A647 binding fluorescence, higher = more signal.
Concanavalin-A (Canavalia ensiformis), sequence (P02866 whole entry, looked up): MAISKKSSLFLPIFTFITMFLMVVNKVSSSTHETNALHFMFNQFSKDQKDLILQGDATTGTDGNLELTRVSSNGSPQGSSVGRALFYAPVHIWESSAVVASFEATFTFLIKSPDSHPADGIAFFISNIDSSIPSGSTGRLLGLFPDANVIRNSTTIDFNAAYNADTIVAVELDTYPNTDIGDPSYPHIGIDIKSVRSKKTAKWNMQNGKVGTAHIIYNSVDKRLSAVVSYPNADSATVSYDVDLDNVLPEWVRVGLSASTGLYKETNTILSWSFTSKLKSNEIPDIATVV
A short description of assay [11]: compounds binding Alexa647 anti-His antibody – biochemical, small-molecule microarray, 635 nm fluorescence, artefact control for SMM control protein annotation, primary screen (AID 1128).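 Note: score merges feature fluorescence with signal-to-noise for each printed compound spot.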 To be noted: higher = more signal.
For assay [12], the system named is Human papillomavirus type 1a E7 protein (residues 1-88). Briefly: HPV1a E7 small-molecule binders, primary screen, biochemical, small-molecule microarray, residues 1-88, 635 nm (AID 1129). To be noted: small-molecule microarray binding, fluorescence 635 nm; higher = more signal.
For assay [13], the target named is Focal adhesion kinase 1 (Homo sapiens) (UniProt Q05397). Nature of the assay: PTK2 protein binding on printed compound slides – biochemical, small-molecule microarray, 635/667 nm fluorescence, BSA, DTT, primary screen (AID 1130).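 Note: composite of spot emission at 667 nm and signal to noise over triplicate slides.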 To be noted: 635 nm fluorescence, higher = more signal.
Focal adhesion kinase 1 (Homo sapiens), sequence (Q05397 whole entry, looked up): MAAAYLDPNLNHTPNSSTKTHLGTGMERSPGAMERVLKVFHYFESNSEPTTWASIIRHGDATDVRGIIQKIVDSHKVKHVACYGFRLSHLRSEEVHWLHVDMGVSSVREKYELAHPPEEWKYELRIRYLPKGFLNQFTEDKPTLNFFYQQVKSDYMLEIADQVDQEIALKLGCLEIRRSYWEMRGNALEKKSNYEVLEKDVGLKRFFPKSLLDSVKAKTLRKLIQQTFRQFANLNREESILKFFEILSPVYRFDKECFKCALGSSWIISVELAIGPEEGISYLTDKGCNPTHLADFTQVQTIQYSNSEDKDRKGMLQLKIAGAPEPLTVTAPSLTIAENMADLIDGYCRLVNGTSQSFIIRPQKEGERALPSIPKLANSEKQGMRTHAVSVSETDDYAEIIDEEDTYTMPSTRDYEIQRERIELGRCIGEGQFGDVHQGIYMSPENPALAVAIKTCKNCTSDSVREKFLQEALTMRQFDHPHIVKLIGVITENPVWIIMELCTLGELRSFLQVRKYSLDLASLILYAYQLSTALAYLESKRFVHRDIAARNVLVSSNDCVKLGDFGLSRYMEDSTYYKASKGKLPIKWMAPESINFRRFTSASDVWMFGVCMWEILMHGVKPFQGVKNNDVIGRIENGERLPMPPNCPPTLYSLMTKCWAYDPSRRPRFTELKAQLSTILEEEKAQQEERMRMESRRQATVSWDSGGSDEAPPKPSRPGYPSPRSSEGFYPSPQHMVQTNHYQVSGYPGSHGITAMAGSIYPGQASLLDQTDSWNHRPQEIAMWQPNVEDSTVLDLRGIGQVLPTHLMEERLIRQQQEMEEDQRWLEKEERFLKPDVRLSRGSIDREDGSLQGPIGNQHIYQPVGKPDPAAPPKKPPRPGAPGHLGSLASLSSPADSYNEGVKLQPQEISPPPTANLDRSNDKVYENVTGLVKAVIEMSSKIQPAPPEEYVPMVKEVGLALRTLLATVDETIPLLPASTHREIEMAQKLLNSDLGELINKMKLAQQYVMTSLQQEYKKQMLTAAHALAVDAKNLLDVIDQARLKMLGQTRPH
Assay [14] deals with Fibrinogen (Alexa647-labelled). Nature of the assay: Alexa647-fibrinogen binding to printed small molecules – biochemical, small-molecule microarray, 635/667 nm fluorescence, artefact control for SMM control-protein annotation, profiling panel (AID 1131).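 Note: z-score merges 667 nm fluorescence with per-spot signal-to-noise over triplicate slides.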 To be noted: fibrinogen-A647 binding fluorescence, higher = more signal.
Assay [15] concerns the target Follistatin (Homo sapiens) (UniProt P19883). Briefly: FST protein binding to printed compounds – biochemical, small-molecule microarray, 635/667 nm fluorescence, primary screen (AID 1132). To be noted: 635 nm fluorescence, higher = more signal.
The target in assay [16] is Fibroblast growth factor 2 (Homo sapiens) (UniProt P09038). Nature of the assay: basic fibroblast growth factor binding to printed compounds – biochemical, small-molecule microarray, 635/667 nm fluorescence, primary screen (AID 1133). To be noted: FGF2, fluorescence 635/667, higher = more signal.
Fibroblast growth factor 2 (Homo sapiens), sequence (P09038 whole entry, looked up): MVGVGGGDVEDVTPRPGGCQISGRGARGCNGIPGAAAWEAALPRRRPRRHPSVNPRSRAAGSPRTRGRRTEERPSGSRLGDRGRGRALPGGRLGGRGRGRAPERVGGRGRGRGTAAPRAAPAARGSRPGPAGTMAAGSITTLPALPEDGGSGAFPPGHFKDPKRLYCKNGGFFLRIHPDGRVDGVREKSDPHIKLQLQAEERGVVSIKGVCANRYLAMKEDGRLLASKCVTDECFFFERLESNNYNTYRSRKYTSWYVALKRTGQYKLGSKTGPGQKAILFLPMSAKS
A short description of assay [17]: JC-1 mitochondrial potential readout, lung cancer cells – cell-based, A549, JC-1 fluorescence, basal, 24 h, 100 nL, profiling panel (AID 1138).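 Note: A549 lung adenocarcinoma cells under basal conditions with no added stimulus; test concentration not given here.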 To be noted: higher = more signal.
The test system of assay [18] is Lefty1. Briefly: Lefty1 protein binding to printed compounds – biochemical, small-molecule microarray, 635/667 nm fluorescence, primary screen (AID 1139). To be noted: fluorescence 635/667, higher = more signal.
For assay [19], the system named is wheat germ agglutinin (Triticum aestivum), Alexa647-labelled. Nature of the assay: Alexa647-WGA lectin binding to printed small molecules – biochemical, small-molecule microarray, 635/667 nm fluorescence, artefact control for SMM control-protein annotation, profiling panel (AID 1140).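 Note: score merges 667 nm feature emission with signal to noise over triplicate slides.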 To be noted: WGA-A647 binding, 635 nm fluorescence, higher = more signal.
The target of assay [20] is Luciferin 4-monooxygenase (Photinus pyralis) (UniProt P08659). Nature of the assay: inhibition of purified Photinus pyralis luciferase – biochemical, luminescence, purified enzyme, 2006 set, primary screen (AID 1141).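 Note: cell-free assay with purified firefly luciferase at 100 ng per well in PBS; test concentration not given here.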 To be noted: purified firefly luciferase, SteadyGlo luminescence, 30 min; higher = more signal, called active from +8 up or from −8 down unless noted.
Luciferin 4-monooxygenase (Photinus pyralis), sequence (P08659 whole entry, looked up): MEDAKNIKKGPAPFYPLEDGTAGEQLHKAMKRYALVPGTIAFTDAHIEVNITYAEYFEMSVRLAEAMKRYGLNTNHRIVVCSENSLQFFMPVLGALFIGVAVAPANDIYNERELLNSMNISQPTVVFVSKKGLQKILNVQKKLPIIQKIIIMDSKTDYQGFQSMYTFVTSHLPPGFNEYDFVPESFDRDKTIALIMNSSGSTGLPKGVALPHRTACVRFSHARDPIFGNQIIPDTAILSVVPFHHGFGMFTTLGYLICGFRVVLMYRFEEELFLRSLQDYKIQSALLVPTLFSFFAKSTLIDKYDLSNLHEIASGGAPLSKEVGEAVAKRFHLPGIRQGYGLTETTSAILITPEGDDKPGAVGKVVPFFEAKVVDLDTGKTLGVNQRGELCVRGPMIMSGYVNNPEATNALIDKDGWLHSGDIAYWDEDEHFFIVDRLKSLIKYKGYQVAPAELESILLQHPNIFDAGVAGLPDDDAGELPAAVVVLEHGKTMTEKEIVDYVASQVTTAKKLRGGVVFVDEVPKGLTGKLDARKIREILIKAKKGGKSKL

Calls of active or inactive are those of the source.

Follistatin (Homo sapiens), sequence (P19883 whole entry, looked up): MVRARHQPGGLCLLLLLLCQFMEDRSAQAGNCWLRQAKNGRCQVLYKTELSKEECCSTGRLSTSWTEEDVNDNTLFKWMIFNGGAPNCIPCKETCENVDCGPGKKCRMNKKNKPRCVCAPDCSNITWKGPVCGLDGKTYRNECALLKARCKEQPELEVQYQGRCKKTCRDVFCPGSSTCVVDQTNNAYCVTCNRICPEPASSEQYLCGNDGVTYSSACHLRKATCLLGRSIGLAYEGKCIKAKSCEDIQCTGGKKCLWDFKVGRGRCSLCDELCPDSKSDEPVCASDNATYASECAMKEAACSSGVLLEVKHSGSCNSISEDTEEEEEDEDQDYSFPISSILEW

Turning to `CCCc1cc2c(n1CCO)C(C)C1CN(C(=O)c3ccccc3)C(C)(C(=O)OC)C21` (stereo not given), the composite z-score in assay [1] is 0.979; in [3], 1.25; in [4], 0.424; in assay [5], 0.843; in [6], 3.26; in assay [7] it was 1.09. Also, the composite z-score in assay [8] is 0.563; in [9] it was -1.23; in assay [10], 1.11; in assay [11], 2.55; in [12], 1.14; in assay [13], 1.42. Further, the composite z-score in assay [14] was 0.64; in [15], -0.315; in assay [16] it was -0.634; in [18], -0.875; in assay [19] it was 1.25. Moreover, the composite Z-score in assay [2] is 0.43 (inactive). The z-score is 0.9 in [17] and 1.54 (inactive) in [20].
Take `COC(=O)[C@@]1(Cc2ccccc2)[C@H]2c3cc(C(=O)N(C)C)n(C)c3C[C@H]2CN1C(=O)c1ccccc1`: the composite z-score came to 0.958 in assay [1]; 0.165 in assay [3]; 0.111 in assay [4]; 0.839 in [5]; 3.26 in assay [6]; 1.29 in assay [7]. For the same compound, the composite z-score in assay [8] was -0.299; in assay [9], -0.652; in assay [10], 0.396; in [11] it was 1.18; in assay [12], 0.898; in assay [13], 0.144. Besides, the composite z-score in assay [14] was 0.84; in assay [15] it was -0.21; in assay [16] it was 0.125; in assay [18] it was -0.627; in [19], 0.668. Moreover, the composite Z-score in assay [2] was -0.183 (inactive). For the same compound, the z-score was -0.0935 in assay [17] and 1.59 (inactive) in assay [20].
As to `COc1cc2c(cc1O)C=[N+](C)CC2`, the composite z-score is 0.502 in assay [1]; -0.0377 in assay [3]; -0.133 in assay [4]; 0.329 in assay [5]; -0.4 in [6]; -0.93 in assay [7]. For the same compound, the composite z-score was -1.67 in [8]; 0.185 in [9]; -1.48 in assay [10]; 1.02 in assay [11]; -0.662 in assay [12]; -0.0048 in [13]. The composite z-score was -1.32 in assay [14]; 0.469 in assay [15]; 1.17 in assay [16]; 0.495 in assay [18]; -0.252 in [19]. For the same compound, the composite Z-score in [2] is -0.296 (inactive). Also, the z-score in assay [17] is 1.28; in assay [20], -0.556 (inactive).
Regarding `CN1CCC(c2ccc(CO)cc2)=CC1c1cccs1` (stereo not given), the composite z-score in [1] was -0.105; in assay [3] it was 0.956; in assay [4] it was -0.14; in [5] it was 0.737; in assay [6], -0.563; in [7] it was 0.179. The composite z-score in assay [8] was -1.28; in assay [9], 1.35; in assay [10], 0.199; in assay [11], 0.399; in assay [12] it was -0.668; in [13], 0.903. Further, the composite z-score in assay [14] was -0.28; in assay [15], 0.699; in [16], 0.0576; in [18], 1.35; in assay [19], 0.244. Moreover, the composite Z-score in assay [2] was 0.204 (inactive). The z-score was 0.389 in assay [17] and -1.16 (inactive) in assay [20].
With `COC(=O)[C@@]1(Cc2ccccc2)[C@H]2c3cc(C(=O)N(C)C)[nH]c3C[C@H]2CN1C(=O)c1ccccc1`, the composite z-score is 0.772 in assay [1]; -0.0017 in assay [3]; -0.0193 in [4]; 0.896 in [5]; -0.0769 in [6]; 0.0772 in [7]. Further, the composite z-score in [8] is -1.41; in [9], -0.219; in assay [10], -0.394; in [11], 0.523; in assay [12], -1.26; in assay [13], -0.206. In addition, the composite z-score in assay [14] is -0.0736; in [15], -0.426; in assay [16] it was -0.387; in assay [18], -1.29; in assay [19], -0.09. Moreover, in [2], the composite Z-score was -0.0667 (inactive). The values for the z-score in assay [17] and in assay [20] were 0.825 and 2.27 (inactive), respectively.
